Hits are enriched below; roughly 8% of the tested compounds scored in any of these assays.
Marburg entry inh: qHTS for inhibitors of binding or entry into cells for Marburg Virus | Marburg virus pseudotyped entry inhibition, cell reporter | Potency, µM (highest dose often 37.8 µM), without a hit: at the highest dose activity change, negative = inhibition, most hits filed as inhibitors | actives 1.8% (n = 300,000) | AID 540276, 2011; calls by dose curve; tested in HEK293 cells; also: potency is read from the fitted curve at half-maximal effect; % is scaled to controls: 0 for no effect and ±100 for the full control effect
SARS PLP yeast: qHTS of Yeast-based Assay for SARS-CoV PLP; AID 485353, 2010; Potency, µM (titrated, usually from 32.9 µM), inactives show at the highest dose activity, positive = growth rescue, hits mostly activators; S. cerevisiae expressing SARS-CoV PLpro, growth rescue; actives 0.19% (n = 330,000); calls by dose curve; also: potency is read from the fitted curve at half-maximal effect; 0% is about no effect; nearly all actives have a fitted effect of over 55% in size
FMDV inh: High Throughput Screening for Foot and Mouth Disease Virus Antivirals | FMDV antiviral cell-based qHTS | Potency, µM (series often up to 57.9 µM), inactives show at the top dose activity change, negative = inhibition, actives largely listed as inhibitors | actives 1.2% (n = 410,000); calls by dose curve; tested in HEK293T cells; also: read-out not given here; potency is read from the fitted curve at half-maximal effect; % is scaled to controls: 0 for no effect and ±100 for the full control effect; nearly all actives have a fitted effect of over 45% in size
LASV entry inh: qHTS for Inhibitors of binding or entry into cells for Lassa Virus; Lassa virus pseudotype entry inhibition, cell reporter; Potency, µM (titrated, usually from 37.9 µM), for inactives: at the top dose activity change, negative = inhibition, most hits filed as inhibitors; actives 1.2% (n = 300,000); calls by dose curve; tested in HEK293 cells; also: potency is read from the fitted curve at half-maximal effect; % is scaled to controls: 0 for no effect and ±100 for the full control effect; nearly all actives have a fitted effect of over 50% in size
HCV inh: qHTS Assay for Inhibitors of Hepatitis C Virus (HCV); Huh7.5.1 HCVcc-Cre infection, luciferase reporter, 44 h; Potency, µM (doses to about 41.8 µM), for the others: at the highest dose activity change, negative = inhibition, actives largely listed as inhibitors; actives 3.4% (n = 340,000); active = well fitted inhibition curve with a large enough effect; inconclusive = small, poorly fitted or top-dose-only effect, or another doubt; inactive = no such curve, though single readings can be large or run the other way; also: potency is read from the fitted curve at half-maximal effect; % is scaled to controls: 0 for no effect and ±100 for the full control effect
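A cell-based infection assay in which seeded cells (1,000 per well) receive test compound after 4 h, are inoculated with HCVcc-Cre at approximately 0.5 moi, and are incubated 44 h before luminescence detection.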
HCMV inh: qHTS Assay for inhibitors of the human cytomegalovirus (HCMV); activity change, negative = inhibition, % at 57.5 µM; actives 4.5% (n = 410,000); HFF cells, HCMV-luciferase reporter, 72 h; active compounds read low; in the data active = activity change below about -60%; inconclusive = no clear call, values can overlap the other calls; inactive = above about -39%; also: % is scaled to controls: 0 for no effect and ±100 for the full control effect
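Inhibition of viral replication was scored as loss of reporter luminescence in HFFs infected with HCMV-luciferase (MOI 1 PFU/cell) for 72 h; compounds tested at 2 doses, normalized to buffer and Salinomycin controls.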
Numbers without * were called inactive; ? = inconclusive; . = not tested or not shown; [ ] = dose if it differs, or a comment.

SMILES | Marburg entry inh | SARS PLP yeast | FMDV inh | LASV entry inh | HCV inh | HCMV inh
COc1ccc(NC(=O)c2c(NCc3ccc(C)o3)sc3c2CCC(C)C3)cc1 (stereo not given) | . | . | 38% | 2%[46.1 µM] | . | -9
CCOc1ccc(CCNC(=O)c2nnc(Cc3ccc(Cl)cc3Cl)o2)cc1OCC | -9%[46.1 µM] | . | -23% | 16%[46.1 µM] | . | -3
CC1(C)Cc2ccccc2C(/C(C#N)=N/O)=N1 | . | 0% | 13% | . | 2% | 12
CCCCOc1ccc(C(C)NC(=O)CCS(=O)(=O)Cc2ccccc2F)cc1 (stereo not given) | -17% | 28% | -14% | 8% | -2% | -66*
COc1ccc(C(=O)Nc2nnc(Cc3ccc(OC)c(OC)c3)s2)c(OC)c1 | ? | -5% | -5% | ? | 11µM* | 26
CCCCCSc1nc2sc3c(c2c(=O)n1-c1ccccc1)CCN(C(C)=O)C3 | ? | . | -23% | ? | . | -6
COC(=O)C1CCN(c2nc(CN(C)C3CCOC3)nc3cc(OC)c(OC)cc23)CC1 (stereo not given) | . | . | -3% | . | . | .
COc1ccccc1CNc1cc(CSc2ccc(Cl)cc2)nc(C)n1 | ? | -7% | 40µM* | -8% | ? | 14
CC(=O)Nc1cccc(NC(=O)CSc2ncc(-c3ccc(Cl)cc3)n2Cc2ccco2)c1 | ? | -11% | 14µM* | ? | 10µM* | -35
Cc1ccccc1CN1CCCC(C(=O)Nc2ccc(-c3ccn[nH]3)cc2)C1 (stereo not given) | ? | -10% | -19% | -28% | ? | -63*
COc1ccc(C(=O)N(Cc2sccc2C)C2CCS(=O)(=O)C2)cc1Cl (stereo not given) | -16%[46.1 µM] | . | -11% | 11%[46.1 µM] | . | 39
Cc1ccc2c(c1)C(c1ccc(F)cc1)N(C(=O)C(C)C)CC(=O)N2 (stereo not given) | 6%[46.1 µM] | . | 8.9µM* | 13%[46.1 µM] | . | -105*
Cc1csc(N(C(=O)c2cccc(S(=O)(=O)N(C)C)c2)c2ccccc2)n1 | 3% | 3% | 8.9µM* | ? | 12% | -3
Cc1ccc2c(c1)/C(=C/c1ccc(F)cc1)C(=O)N2 | . | -9% | ? | . | 11µM* | -10
CC1Sc2ccc(S(=O)(=O)N(C)Cc3ccccc3)cc2NC1=O (stereo not given) | -1%[46.1 µM] | -5% | 28µM* | ? | ? | ?
Cn1nc(C(C)(C)C)cc1C(=O)N1CCCCC1c1cc(C(=O)NCc2ccccc2)no1 (stereo not given) | . | . | ? | . | . | -31
COC(=O)c1ccc(NC(=S)N2CCN(Cc3ccc(Cl)cc3)CC2)cc1 | ? | 3% | -27% | -1% | ? | -21
O=C(NCCCN1CCOCC1)NC12CC3CC(CC(C3)C1)C2 | 8% | 1% | -21% | 16% | 22% | -24
CCN1CCC(N(Cc2cccc(OC)c2)C(=O)Nc2cccc(C(F)(F)F)c2)CC1 | . | . | -20% | -13%[46.1 µM] | . | -12
CCOc1cc(/C=C2\C(=O)ON=C2c2ccccc2)ccc1OC | . | 0% | 35µM* | . | 13% | 71
CCn1c(C)cc(C(=O)CSc2nnc(-c3ccco3)o2)c1C | . | 1% | 29% | . | -1% | -9
CC1(C)CC(=O)C([C@H]2C3=C(CC(C)(C)CC3=O)Oc3ccccc32)C(=O)C1 | -5%[46.1 µM] | . | -10% | . | . | .
Cc1ccc(C)c2c1cc(C)c1nnc(SCc3ccccn3)n12 | 24% | -6% | 1% | -1% | 19% | 29
CCOC(=O)N1CCC(NC(=O)c2cnn(-c3ccc(C)cc3)c2C2CCN(C(=O)OC(C)(C)C)CC2)CC1 | . | . | -2% | -1%[46.1 µM] | . | 0
CC(=O)Oc1c(C)cc(Cl)cc1C(=O)Nc1ccc([N+](=O)[O-])cc1Cl | 1.5µM* | -87% | -19% | 3.7µM* | ? | -98*
SMILES | Marburg entry inh | SARS PLP yeast | FMDV inh | LASV entry inh | HCV inh | HCMV inh
CCCC(C)(C)C(=O)N1CCC1(C)C(=O)Nc1ccc(OC)c(OC)c1 (stereo not given) | . | . | -16% | . | . | -15
CCOC(=O)C1CSCCS(=O)(=O)N1Cc1ccccc1F (stereo not given) | . | . | . | . | . | -8
COc1ccc(OC)c(CCNC(=O)c2cnn(-c3ccccc3)c2-n2cccc2)c1 | ? | . | 0% | -4%[46.1 µM] | . | -90*
Cc1cc(C)c2nc(NC(=O)c3cc(C)on3)sc2c1 | 0% | 5% | 1% | 9% | -46% | ?
Cc1cc(C)c2cc(CN(CCCN(C)C)C(=S)NCc3ccccc3)c(=O)[nH]c2c1 | ? | 18% | 8% | ? | 10µM* | -17
CCOC(=O)c1ccc2c(c1)sc(=NC(=O)c1ccco1)n2CCOC | ? | 11% | 5% | -5% | -11% | -68*
COc1cc2c(cc1OC)C(c1cc3ccccc3oc1=O)=NC(C)(C)C2 | -3% | -1% | -12% | -7% | ? | -98*
C[C@@H]1CN([C@H](C)CO)C(=O)CCCn2cc(nn2)CO[C@H]1CN(C)S(=O)(=O)c1cn(C)cn1 | . | . | . | . | . | 21
COc1cc2c(cc1O)C[C@H]1NCCc3cc4c(c-2c31)OCO4 | ? | -9% | 0% | ? | 11%[8.37 µM] | -84*
CC(CNC(=O)C1CCN(C(=O)c2cc3sccc3n2C)CC1)c1ccccc1 (stereo not given) | 1%[46.1 µM] | . | -20% | . | . | -6
CSc1cccc(N2C(=O)N(CC(=O)NCc3ccccc3Cl)c3ccccc3S2(=O)=O)c1 | . | . | -9% | -21%[46.1 µM] | . | -23
O=C(CSc1nnc2scc(-c3ccc(Cl)cc3)n12)Nc1ccc(F)cc1 | 4%[46.1 µM] | . | -19% | 20%[46.1 µM] | . | -23
O=C(Nc1ccccc1)C1CCCN(C(=O)c2ccc(Cl)cc2)C1 (stereo not given) | ? | 3% | ? | ? | -9% | -65*
